# Screens as filed in PubChem BioAssay.
# aSyn rescue: inhibitors of alpha-synuclein toxicity in yeast; Yeast expressing alpha-synuclein, growth rescue, BacTiter-Glo, 24 h; Potency, µM (doses to about 46.1 µM), usual class: activators; actives 0.14% (n = 370,000); also: nearly all actives have a fitted effect of over 65% in size
#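 Readout is rescue of growth in alpha-synuclein-expressing yeast, so inhibitors of toxicity appear as activators. Growth after 24 hr at 30 deg C in galactose medium is quantified by luminescence.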
# Abeta rescue: A-beta toxicity reversal in yeast. yeast expressing A-beta42, growth rescue, OD600, 48 h; response scale: 0% DMSO, 100% iron-clioquinol control. Potency, µM (highest dose often 46.1 µM), actives largely listed as activators. actives 0.063% (n = 410,000); also: nearly all actives have a fitted effect of over 55% in size
#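 Yeast growth medium received pinned compounds, then yeast cells expressing toxic A-beta were added; plates incubated at 30 C for 48 hr. Growth read as absorbance at 600 nm, normalized to DMSO and equimolar FeCl3 plus clioquinol controls.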
# TDP-43 yeast inh: inhibitors of TDP-43 toxicity in yeast; actives 1.8% (n = 410,000); TDP-43 expressing yeast growth rescue, BacTiter-Glo, 24 h; Potency, µM (highest dose often 46.1 µM), most hits filed as activators; also: nearly all actives have a fitted effect of over 50% in size
#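 Yeast cells expressing TDP-43 under galactose induction are exposed to compounds for 24 hr at 30 deg C. BacTiter-Glo luminescence measures growth, so protective compounds score as activators.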
# FUS suppressor: FUS proteinopathy suppression in yeast | S. cerevisiae FUS-expressing, growth rescue, OD600, 24 h | AID 1347120 | actives 0.24% (n = 390,000) | Potency, µM (titrated, usually from 76.6 µM), actives largely listed as activators; also: nearly all actives have a fitted effect of over 55% in size
#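 Toxicity suppression screen in FUS-yeast. Cells induced with 2% galactose, starting OD 0.005, treated 24hr at 30C with compounds at multiple final concentrations; growth by OD600.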
# Numbers stand for hits; . = inactive; ? = inconclusive; / = no result shown; [ ] = another dose, or the depositor's remark. In the library only some 2.1% were active in any assay of this set; here they are far more common. Calls follow the shape of the dose curve; as a rule, active = well fitted curve in the direction sought with a large enough effect; inconclusive = small, poorly fitted or top-dose-only effect, or another doubt; inactive = no such curve, though single readings can be large; an effect the other way counts as inactive or inconclusive.
SMILES,aSyn rescue,Abeta rescue,TDP-43 yeast inh,FUS suppressor
Cc1ccc(O)c(Nc2nc3ccccc3c3nncn23)c1,/,.,.,.
Cc1sc2nc(-c3cccnc3)nc(Cl)c2c1-c1ccccc1,.,.,25µM,/
CCN(CC)C(=O)CC[C@H]1CC[C@]2(CCCN(C(=O)C3CCCC3)C2)O1,/,/,/,.
Cc1ccc(C(=O)C2CCN(C(=O)c3ccc(C)cc3)CC2)cc1,.,.,.,.
CCc1nc(SCc2cc(Cl)ccc2OC)n[nH]1,16µM,.,?,.
CC(C)CCN1C(=O)c2ccc(C(=O)OCC(=O)N(CC(C)C)C3CCS(=O)(=O)C3)cc2C1=O (stereo not drawn),.,.,.,31.6µM
Cc1ccc(NC(=O)/C=C/C(=O)O)c([N+](=O)[O-])c1,.,.,.,.
CN=C(Nc1cccc(Cl)c1)SC1CC(=O)N(c2ccc(OC)cc2)C1=O (stereo not drawn),?,8.91µM,.[9.22 µM],.
COC(=O)c1sccc1NC(=O)Nc1ccccc1C,.,.,11.2µM,.
Cc1cccc(N2C(=O)C(O)=C(C(=O)c3cccs3)C2c2ccc(F)cc2)n1 (stereo not drawn),.,.,.,.
Cn1cc(-c2ccc(C(=O)NCc3cccc(Cl)c3)c3occc23)cn1,.,.,.,.
Cc1cccc(NCc2ccc([N+](=O)[O-])s2)c1,.,.,?,.
COc1ccc2sc(-c3ccc(N(C)C)cc3)c(C#CCCO)c2c1,.,.,35.5µM,?
CCCN1C(=O)/C(=C/c2ccc(N3CCCC3)c(C)c2)NC1=S,.,.,3.2µM,.
O=[N+]([O-])CC(c1ccc(F)cc1)c1c[nH]c2ccccc12 (stereo not drawn),?,?,17.8µM,.
O=C(C[n+]1c2ccccc2cc2ccccc21)c1ccc(F)cc1,.,/,/,/
Cc1cc(C(=O)CN2C(=O)C3CC=CCC3C2=O)c(C)n1-c1ccccc1 (stereo not drawn),?,.,.,32µM
COc1cc(NC(=O)C2CCN(S(=O)(=O)c3ccc4c(c3)oc(=O)n4C)CC2)cc(OC)c1,/,.,.,.
COc1cccc(-c2nn(-c3ccc(C)cc3)cc2C(=O)N(C)CC(=O)Nc2cccc(F)c2)c1,.,.,22.4µM,/
O=C(Nc1cccc(C(F)(F)F)c1)c1cccnc1NCCO,.,.,.,.
Cc1ccc(S(=O)(=O)N(CCc2ccccc2)CC(=O)N2CCOCC2)cc1,/,/,/,.
COc1cc2c(C#N)c(N3CCCCC3)nc(N)c2c(N)n1,.,.,?,.
Cc1nc(N2CCOCC2)c2c(C(=O)N3CCN(c4cccc(C(F)(F)F)c4)CC3)c(C)oc2n1,/,.,?,.
O=[N+]([O-])c1cc([N+](=O)[O-])c2cccnc2c1Oc1ccccc1O,.,.,2µM,/
CC(C)C(=O)N1CC[C@H]2[C@H](CCCN2Cc2ccc(F)cc2)C1,/,/,/,.
SMILES,aSyn rescue,Abeta rescue,TDP-43 yeast inh,FUS suppressor
O=C(Nc1ccc(F)cc1)c1ccc(Cn2nc(N3CCN(c4ccccc4)CC3)ccc2=O)o1,/,.,22.4µM,?
COc1ccccc1N1CCN(CCN(C(=O)C2CCCCC2)c2ccccn2)CC1,.,.,.,.
COc1ccc(NC(=O)c2cc3ccccc3o2)cc1,.,.,.,.
CC(C)(C)S(=O)N1Cc2cc(C(=O)NCc3ccc4c(c3)OCO4)nc(-c3cccc(-c4cc5ccccc5o4)c3)c2[C@@H]1CCO (stereo partly drawn),.,.,.,28.2µM
O=C(c1cc2ccc3cccnc3c2[nH]1)N1CCN(c2ccc(Cl)cc2)CC1,/,.,.,.
O=C(COc1ccc(Br)cc1Cl)c1ccc[nH]1,.,.,20µM,.
Cn1nnc(NC(=S)NC(=O)c2cccc3ccccc23)n1,.,11.2µM,.,.
Cc1ccc(-n2ccnc(NCc3ccccc3)c2=O)cc1C,/,.,31.6µM,.
O=C(Nc1ccc(Cl)cc1)P(=O)(O)c1ccccc1,.,.,17.8µM,.
Cc1ccccc1-c1cc(C(=O)NCc2ccc(OC(F)(F)F)cc2)n(CC2CC(c3cccnc3)=NO2)n1 (stereo not drawn),.,.,?,22.4µM
O=C(Cc1c(Cl)cccc1Cl)Nc1ccncc1Cl,.,.,11µM,.
COC(=O)c1ccc(OCC(=O)c2ccccc2OC)cc1,.,.,11.2µM,.
CC(C)(C)C(=O)Nc1ccc2nc(SCCOc3ccccc3Cl)sc2c1,/,.,.,.
O=C(COc1ccc2ccc(=O)oc2c1)N1CCN(c2ccccc2)CC1,.,.,20µM,.
COc1cccc(-c2nc(SCC(=O)Nc3ccc4c(c3)OCO4)c(-c3ccccc3)[nH]2)c1,/,.,22µM,?
Cc1cccn2c(=O)cc(COc3cccc(NC(=O)COc4ccccc4)c3)nc12,/,.,.,.
Cc1ccc(CCNS(=O)(=O)c2ccc(C)cc2)cc1,/,.,15.8µM,.
Cc1cc(C)c(C#N)c(SCc2ccc([N+](=O)[O-])cc2)n1,.,.,.,.
CC(C)n1c(SCC(=O)Nc2ccc(F)cc2)nc2c(oc3ccccc32)c1=O,/,.,20µM,.
COc1ccc(C2=CC(c3cc(Br)ccc3F)n3c(nc4ccccc43)N2)cc1 (stereo not drawn),/,.,?,.
O=C(c1cccs1)N1CCN(c2ccc(Cl)cc2)CC1,.,.,?,.
O=C(OCC#CCSc1nnc(-c2cccc3ccccc23)o1)c1cccc(F)c1,/,/,/,.
CCOC(=O)[C@]12CCCC3=C1N(CCC3)C(=O)[C@@H](CC(=O)N1CCCC1)C2,/,/,/,.
Cc1ccc(C2CC(c3cccs3)=NN2C(=O)CSC2=NCCS2)cc1 (stereo not drawn),.,.,?,.
CCOCCCn1c(SCC(=O)NCc2ccco2)nc2c(sc3ccccc32)c1=O,/,.,.,.
SMILES,aSyn rescue,Abeta rescue,TDP-43 yeast inh,FUS suppressor
CC(=O)N1CCc2c(sc3c2c(=O)n(CCc2ccccc2)c(=O)n3Cc2ccc(Cl)cc2)C1,/,.,31.6µM,?
COc1cnn(C(C)(C)C)c(=O)c1Cl,.,.,.,.
Cc1cc(-c2csc(N)n2)c(C)n1Cc1ccco1,.,.,.,28.2µM
O=C(NNc1nc2ccc(Cl)cc2s1)c1cc(-c2cccs2)nc2ccccc12,?,?,4.47µM,.
COc1cc2ccccc2cc1C(=O)OCC(=O)Nc1ccc(Br)cc1,.,/,/,/
Nc1cc(-c2cccc(Br)c2)nn1Cc1ccccc1,.,.,?,/
CN[C@H](C)CCC=C(C)C,.,/,/,/
C/C(=N\O)C(=O)C(CN1CCCCC1)CN1CCCCC1,14.1µM,.,.,.
Cc1cc(Nc2ccccc2)n(-c2cccc(Cl)c2)n1,.,.,14µM,.
Cc1c(C(=O)N(C)Cc2ccccc2)sc2nc(-c3ccc(F)cc3)cn12,/,.,22.4µM,?
COc1ccccc1CNC(=O)COc1ccc(C)cc1,.,.,11.2µM,.
COc1ccc(-n2c(SCC(=O)NCC3CCCO3)nnc2-c2ccncc2)cc1 (stereo not drawn),/,/,/,.
CSc1nc(N)c2ncn([C@@H]3O[C@H](COP(=O)(O)OP(=O)(O)O)C(O)[C@H]3O)c2n1 (stereo partly drawn),.,/,/,/
Cc1cc(C)n2nc(SCc3ccc(F)cc3Cl)nc2n1,.,.,11.2µM,.
Cn1c2ccccc2c(=O)c2cc(C#Cc3cccc(N)c3)ccc21,.,.,13µM,.
CC(C)[C@H](NC(=O)[C@@H]1CCCN1)C(=O)N1CCC2CCN(S(=O)(=O)c3ccccc3)CC21 (stereo partly drawn),/,/,/,.
Fc1ccc2[nH]c3c(c2c1)CN(C(=S)NCc1ccccc1)CC3,.,?,15.8µM,.
